Results filed as inconclusive are left out. The source made the active and inactive calls. The calls were made as follows, unless noted: active = hit-call score of the fitted dose curve at least 0.9, where 1 is the maximum; inconclusive = response in the unintended direction; inactive = score below 0.9.
Tests used:
[1] = TOX21_p53_BLA_p2_viability: Viability Assessment in the Tox21 HCT-116 p53 Agonism Beta-lactamase Assay, Phase 2 (AID 2283591);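 also: actives lower the ATP signal meaning cytotoxicity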
Outline: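 HCT-116 p53-bla cells (4000/well) rested 5 h at 37C, then received compounds in DMSO (217-fold dilution) for 16 h at 37C, 5% CO2. After the CCF4 read, CellTiter-Glo was added; ATP luminescence was read after 30 min at room temperature.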

[2] = biological target: Cellular tumor antigen p53 (Homo sapiens) (UniProt P04637); test: TOX21_p53_BLA_p2_ratio: Tox21 HCT-116 p53 Agonism Beta-lactamase Assay, Ratio, Phase 2 (AID 2283592)
Outline: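 First, HCT116 reporter cells settle for 5 h at 37C. Next, DMSO compound solutions are pinned in (217-fold dilution) and left 16 h. Finally, CCF4-AM substrate is loaded 2 h at room temperature and the 460/530 nm ratio read.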

[3] = TOX21_p53_BLA_p3_viability: Viability Assessment in the Tox21 HCT-116 p53 Agonism Beta-lactamase Assay, Phase 3 (AID 2283593);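 also: cells exposed to compound for 16 h before reading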
Outline: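 HCT-116 cells (4000/well) rested 5 h at 37C, then got DMSO compounds by pin tool (217-fold dilution) for 16 h at 37C, 5% CO2. After the bla read, CellTiter-Glo was added and luminescence read at 30 min, room temperature.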

[4] = biological target: Cellular tumor antigen p53 (Homo sapiens) (UniProt P04637); test: TOX21_p53_BLA_p3_ratio: Tox21 HCT-116 p53 Agonism Beta-lactamase Assay, Ratio, Phase 3 (AID 2283596)
Outline: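 Cells were seeded at 4000/well, rested 5 h at 37C, then dosed with DMSO compound solutions (217-fold dilution) for 16 h. CCF4-AM substrate was loaded for 2 h at room temperature, and the 460/530 nm emission ratio was fitted for gain of signal versus DMSO.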

[5] = biological target: Cellular tumor antigen p53 (Homo sapiens) (UniProt P04637); test: TOX21_p53_BLA_p5_ratio: Tox21 HCT-116 p53 Agonism Beta-lactamase Assay, Ratio, Phase 5 (AID 2283599)
Outline: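 HCT-116 cells carrying a p53-inducible beta-lactamase reporter were seeded at 4000 cells/well and dosed after 5 h with compound in DMSO (217-fold dilution). After 16 h at 37C, CCF4-AM substrate was added for 2 h, and the 460/530 nm emission ratio was scored as gain-of-signal versus DMSO.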

[6] = TOX21_p53_BLA_p5_viability: Viability Assessment in the Tox21 HCT-116 p53 Agonism Beta-lactamase Assay, Phase 5 (AID 2283600)
Outline: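 Decreased CellTiter-Glo luminescence denotes lost viability. Exposure: 16 h at 37C, 5% CO2, with compounds from DMSO stocks diluted 217-fold in wells of 4000 cells.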

[7] = TOX21_p53_BLA_p4_viability: Viability Assessment in the Tox21 HCT-116 p53 Agonism Beta-lactamase Assay, Phase 4 (AID 2283597);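 also: hits lower the luminescence signal meaning cytotoxicity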
Outline: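 4000 HCT116 cells per well; 5 h attachment; compounds from DMSO, 217-fold dilution; 16 h at 37C. Then CCF4-AM, 2 h RT, followed by CellTiter-Glo, 30 min RT, luminescence. Decrease = cytotoxicity.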

[8] = CCTE_Harrill_HTTr_Viability_MCF7: CCTE's 6-hour Cell Viability Assessment for the High-Throughput Transcriptomics (HTTr) Platform, in MCF-7 cells cultured in DMEM + 10% fetal bovine serum, Harrill Lab (AID 2284010; active = hit-call score of the fitted dose curve at least 0.9, where 1 is the maximum; inactive = score below 0.9)
Outline: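 Eight-point concentration series, six-hour exposure. Propidium iodide exclusion imaged to assess membrane integrity as a cytotoxicity readout; bidirectional fitting was done with DMSO as negative control and activity baseline.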

[9] = CCTE_Harrill_HTTr_Apoptosis_MCF7: CCTE's 6-hour Apoptosis Assessment for the High-Throughput Transcriptomics (HTTr) Platform, in MCF-7 cells cultured in DMEM + 10% fetal bovine serum, Harrill Lab (AID 2284011; active = hit-call score of the fitted dose curve at least 0.9, where 1 is the maximum; inactive = score below 0.9)
Outline: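 MCF-7 cells in DMEM + 10% FBS exposed 6 h to chemicals over an eight-point dilution series. Caspase-3/7 activation imaged by high-content CellEvent Green staining; fitted bidirectionally versus DMSO.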

[10] = CCTE_Harrill_HTTr_CellCount_MCF7: CCTE's Cell Proliferation Assessment for the High-Throughput Transcriptomics (HTTr) Platform, Harrill Lab (AID 2284012);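 also: count of Hoechst-stained nuclei per well by high-content imaging in MCF-7 cells; cells exposed to compound for six hours; intended direction is loss of nuclei count meaning fewer cells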
Outline: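 For this full-screen endpoint, MCF-7 cultures received eight compound dilutions for six hours. Well nuclei counts from Hoechst imaging were analyzed relative to DMSO.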

[11] = biological target: Cellular tumor antigen p53 (Homo sapiens) (UniProt P04637); test: TOX21_p53_BLA_p4_ratio: Tox21 HCT-116 p53 Agonism Beta-lactamase Assay, Ratio, Phase 4 (AID 2283601)
Outline: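 HCT116 cells carrying an inducible beta-lactamase reporter were plated at 4000 cells/well, rested 5 h, then exposed to compounds in DMSO (217-fold dilution) for 16 h at 37C. CCF4-AM substrate was loaded 2 h at room temperature; 460/530 nm emission ratio scored gain-of-signal versus DMSO.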

[12] = test system: Brachyury (BRA) Protein Expression, Deisenroth Lab, TBXT (gene 6862); test: CCTE_Deisenroth_DEVTOX-GLR_legacy_Bra: (Legacy) CCTE's DevTox GLR-Endo Assay Evaluation of Brachyury (BRA) Protein Expression, Deisenroth Lab (AID 2284329; active = hit-call score of the fitted dose curve at least 0.9, where 1 is the maximum; inactive = score below 0.9)
Outline: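 High-content imaging of fixed RUES2-GLR cells after a 48-hour differentiation with two compound exposures yields percent cells whose Bra signal exceeds pluripotent control median by 5x BMAD; values are baseline-corrected to DMSO.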

[13] = CCTE_Deisenroth_DEVTOX-GLR_legacy_CellCount: (Legacy) Viability Assessment in CCTE's DevTox GLR-Endo Assay, Deisenroth Lab (AID 2284331; active = hit-call score of the fitted dose curve at least 0.9, where 1 is the maximum; inactive = score below 0.9); details: actives raise or lower the signal
Outline: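 Nuclei count by fluorescence high-content imaging (5 fields/well) after 48 h differentiation of RUES2-GLR cells. Two exposures, 24 h apart; 1 nM - 200 uM series; n=4. Bidirectional fit vs DMSO.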

[14] = test system: SRY-box transcription factor 2 (SOX2) Protein Expression, Deisenroth Lab, SOX2 (gene 6657); test: CCTE_Deisenroth_DEVTOX-GLR_legacy_Sox2: (Legacy) CCTE's DevTox GLR-Endo Assay Evaluation of SRY-box transcription factor 2 (SOX2) Protein Expression, Deisenroth Lab (AID 2284346; active = hit-call score of the fitted dose curve at least 0.9, where 1 is the maximum; inactive = score below 0.9)
Outline: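 Two exposures, 24 h apart, during 48 h defined-media differentiation of seeded RUES2-GLR cells; nuclei-stained cells imaged. Sox2 positivity called at 5x BMAD above endoderm control median, DMSO median subtracted.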

[15] = test system: SRY-box transcription factor 17 (SOX17) Protein Expression, Deisenroth Lab, SOX17 (gene 64321); test: CCTE_Deisenroth_DEVTOX-GLR_Endo_SOX17: CCTE's DevTox GLR-Endo Assay Evaluation of SRY-box transcription factor 17 (SOX17) Protein Expression, Deisenroth Lab (AID 2284413; active = hit-call score of the fitted dose curve at least 0.9, where 1 is the maximum; inactive = score below 0.9)
Outline: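 Fluorescent microscopy of a SOX17 reporter in RUES2-GLR pluripotent cells scored endoderm differentiation after 48 h and two 24-h-spaced exposures. Values are percent change in SOX17+ population against 0.2% DMSO, n=4 experimental replicates.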

[16] = test system: Brachyury (BRA) Protein Expression, TBXT (gene 6862); test: CCTE_Deisenroth_DEVTOX-GLR_Endo_BRA: CCTE's DevTox GLR-Endo Assay Evaluation of Brachyury (BRA) Protein Expression, Deisenroth Lab (AID 2284417; active = hit-call score of the fitted dose curve at least 0.9, where 1 is the maximum; inactive = score below 0.9)
Outline: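 RUES2-GLR human pluripotent cells, seeded 24 h, then differentiated 48 h in defined media with two chemical exposures 24 h apart (10-point series, 1 nM - 200 uM). Fixed, nuclear-stained, imaged; endpoint is percent BRA+ cells minus 0.2% DMSO control.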

[17] = test system: SRY-box transcription factor 17 (SOX17) Protein Expression, Deisenroth Lab, SOX17 (gene 64321); test: CCTE_Deisenroth_DEVTOX-GLR_Pluri_SOX17: CCTE's DevTox GLR-Pluri Assay Evaluation of SRY-box transcription factor 17 (SOX17) Protein Expression, Deisenroth Lab (AID 2284427)
Outline: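 RUES2-GLR pluripotent cells were induced toward endoderm over 48 h and received two compound doses 24 h apart, in a 10-point series from 1 nM to 200 uM. The percentage of SOX17+ cells among total cells was measured by high-content imaging and reported minus the 0.2% DMSO control.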

[18] = test system: SRY-box transcription factor 2 (SOX2) Protein Expression, Deisenroth Lab, SOX2 (gene 6657); test: CCTE_Deisenroth_DEVTOX-GLR_Pluri_SOX2: CCTE's DevTox GLR-Pluri Assay Evaluation of SRY-box transcription factor 2 (SOX2) Protein Expression, Deisenroth Lab (AID 2284428; active = hit-call score of the fitted dose curve at least 0.9, where 1 is the maximum; inactive = score below 0.9)
Outline: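 RUES2-GLR human pluripotent cells, two exposures 24 h apart over 48 h differentiation; 10-point series 1 nM - 200 uM. High-content imaging gives SOX2+ cells divided by cell count, reported as percent change versus 0.2% DMSO.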

[19] = CCTE_Deisenroth_DEVTOX-GLR_Pluri_CellCount: Viability Assessment in CCTE's DevTox GLR-Pluri Assay Evaluation of Total Cell Counts, Deisenroth Lab (AID 2284430; active = hit-call score of the fitted dose curve at least 0.9, where 1 is the maximum; inactive = score below 0.9)
Outline: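 Cytotoxicity readout: fluorescent nuclei counts by high-content imaging, expressed as percent change relative to 0.2% DMSO. Human RUES2-GLR pluripotent line differentiated 48 h, dosed twice at 24-h intervals across 1 nM - 200 uM (10 points).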

PGR (gene 5241) [20] = biological target: PGR (gene 5241) (UniProt P06401); test: TOX21_PR_BLA_Followup_Antagonist_ratio: Tox21 HEK293 Progesterone Receptor (PR) Antagonism Beta-lactamase Follow-Up Assay, Ratio (AID 2283934);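 also: PR-UAS-bla HEK293T cells stimulated with 1 nM R5020 agonist for 16 hr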
Outline: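 Measured in PR-UAS-bla HEK293T cells co-treated with compound and 1 nM promegestone for 16 hr; beta-lactamase ratio read after 2 h FRET substrate loading, with parallel CellTiter-Glo cytotoxicity.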

[21] = TOX21_PR_BLA_Followup_Agonist_viability: Viability Assessment in the Tox21 HEK293 Progesterone Receptor (PR) Agonism Beta-lactamase Follow-Up Assay (AID 2283935);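 also: signal loss means lower viability so actives are cytotoxic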
Outline: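 Viability is read as CellTiter-Glo luminescence, where loss of signal indicates cytotoxicity. The cells are PR-UAS-bla HEK293T given compounds for 16 hr at 37C and 5% CO2, in the same wells used for the bla readout.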

[22] = TOX21_PR_BLA_Followup_Antagonist_viability: Viability Assessment in the Tox21 HEK293 Progesterone Receptor (PR) Antagonism Beta-lactamase Follow-Up Assay (AID 2283936);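 also: cells exposed to compound with R5020 agonist for 16 h; hits lower the luminescence signal meaning cytotoxicity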
Outline: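 PR-UAS-bla HEK293T cells in medium with 2% charcoal-stripped FBS were treated with compounds plus R5020 for 16 hr at 37C. After the beta-lactamase read, CellTiter-Glo was added to the same wells and luminescence read after 30 min at room temperature.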

PGR (gene 5241) [23] = biological target: PGR (gene 5241) (UniProt P06401); test: TOX21_PR_LUC_Followup_Antagonist: Tox21 HEK293 Progesterone Receptor (PR) Antagonism Luciferase Follow-Up Assay (AID 2283938);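 also: curve fitted upward as signal gain over DMSO baseline despite antagonist label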
Outline: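 HEK293-PR-A-luc cells, 3,000/well, preincubated 5 h at 37C before compound addition in DMSO; 16 h compound exposure at 37C. ONE-Glo luciferase luminescence read after 30 min at room temperature, fitted relative to DMSO baseline.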

[24] = TOX21_PR_LUC_Followup_Antagonist_viability: Viability Assessment in the Tox21 HEK293 Progesterone Receptor (PR) Antagonism Luciferase Follow-Up Assay (AID 2283940)
Outline: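 Loss of CellTiter-Glo ATP signal indicates cytotoxicity in HEK293-PR-A-luc cells grown in 10% charcoal-stripped FBS medium, seeded 3,000 per well and incubated 16 h with compound at 37C.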

[25] = TOX21_PR_LUC_Followup_Agonist_viability: Viability Assessment in the Tox21 HEK293 Progesterone Receptor (PR) Agonism Luciferase Follow-Up Assay (AID 2283941);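 also: loss of signal means cytotoxicity so actives lower viability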
Outline: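 Seeding: HEK293-PR-A-luc, 3,000 cells/well, 5 h at 37C. Treatment: compound in DMSO, 16 h, 37C. Read: CellTiter-Glo ATP luminescence, signal loss taken as lower viability.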

Measured: AC50

Sequence of Cellular tumor antigen p53 (Homo sapiens) (P04637 whole entry, looked up): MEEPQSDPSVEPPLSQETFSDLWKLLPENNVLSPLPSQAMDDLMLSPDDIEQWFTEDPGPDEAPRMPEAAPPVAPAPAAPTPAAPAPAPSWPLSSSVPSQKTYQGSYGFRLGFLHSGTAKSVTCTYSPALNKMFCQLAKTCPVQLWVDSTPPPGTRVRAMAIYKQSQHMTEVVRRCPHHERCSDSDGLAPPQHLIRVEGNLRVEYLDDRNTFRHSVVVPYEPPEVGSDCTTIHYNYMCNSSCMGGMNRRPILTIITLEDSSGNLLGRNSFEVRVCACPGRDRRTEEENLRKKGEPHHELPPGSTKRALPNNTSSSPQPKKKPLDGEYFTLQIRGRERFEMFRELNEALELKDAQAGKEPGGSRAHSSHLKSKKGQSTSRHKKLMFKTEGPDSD
Sequence of PGR (gene 5241) (P06401 whole entry, looked up): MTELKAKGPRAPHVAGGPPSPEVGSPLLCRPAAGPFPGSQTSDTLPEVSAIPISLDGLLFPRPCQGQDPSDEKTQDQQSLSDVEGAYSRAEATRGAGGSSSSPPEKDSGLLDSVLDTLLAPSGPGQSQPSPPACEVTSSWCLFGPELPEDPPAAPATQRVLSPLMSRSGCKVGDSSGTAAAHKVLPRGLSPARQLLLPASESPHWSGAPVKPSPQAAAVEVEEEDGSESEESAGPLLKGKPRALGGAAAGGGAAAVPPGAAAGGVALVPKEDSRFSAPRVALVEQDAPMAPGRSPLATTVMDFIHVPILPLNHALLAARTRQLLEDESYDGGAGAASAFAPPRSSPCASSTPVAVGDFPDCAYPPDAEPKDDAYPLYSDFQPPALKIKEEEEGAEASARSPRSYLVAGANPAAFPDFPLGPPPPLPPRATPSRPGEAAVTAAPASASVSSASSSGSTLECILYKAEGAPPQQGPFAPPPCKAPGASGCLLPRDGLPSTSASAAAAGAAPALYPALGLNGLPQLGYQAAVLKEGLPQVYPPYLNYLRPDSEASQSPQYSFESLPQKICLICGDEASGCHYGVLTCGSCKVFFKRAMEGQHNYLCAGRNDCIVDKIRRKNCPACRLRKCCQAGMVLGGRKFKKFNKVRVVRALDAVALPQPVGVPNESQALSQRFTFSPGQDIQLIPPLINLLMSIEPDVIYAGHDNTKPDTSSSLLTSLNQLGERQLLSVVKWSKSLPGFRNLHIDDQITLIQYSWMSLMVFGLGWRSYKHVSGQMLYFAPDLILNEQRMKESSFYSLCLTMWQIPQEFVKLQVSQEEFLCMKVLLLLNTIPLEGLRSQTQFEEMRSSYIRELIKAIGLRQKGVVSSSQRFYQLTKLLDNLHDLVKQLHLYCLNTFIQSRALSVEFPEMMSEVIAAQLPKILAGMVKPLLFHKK

O=C1C(O)=C(O)C(=O)C(O)=C1O
inactive: [1] | [2] | [3] | [4] | [5] | [6]

N#CCC(=O)O
inactive: [1] | [2] | [3] | [4] | [7] | [6] | [8] | [9] | [10]

CCN(CC)CCOC(=O)c1cccnc1
inactive: [1] | [2] | [3] | [4] | [5] | [6]

CC(=O)Oc1ccc(C(=C2CCCCC2)c2ccc(OC(C)=O)cc2)cc1
inactive: [1] | [2] | [3] | [4] | [7] | [11]

C[C@@H](O)[C@H]1C(=O)N2C(C(=O)[O-])=C(SC3Cn4cnc[n+]4C3)[C@H](C)[C@H]12 (some centres not stated)
inactive: [1] | [2] | [3] | [4] | [5] | [6]

O=C(c1ccc(F)cc1)C1CCN(CCn2c(=O)[nH]c3ccccc3c2=O)CC1
inactive: [1] | [2] | [3] | [4] | [7] | [6] | [11] | [12] | [19]
active: [13] 58.8 µM | [14] 9.92 µM | [15] 37.9 µM | [16] 70 µM | [17] 100 µM | [18] 19.8 µM

C[C@]12CCC(=O)C=C1CC[C@@H]1[C@@H]2CC[C@@]2(C)[C@H]1CC[C@]2(O)C(=O)CO
inactive: [1] | [2] | [3] | [4] | [7] | [6] | [11] | PGR (gene 5241) [20] | [21] | [22] | PGR (gene 5241) [23] | [24] | [25]

Cc1cc(C)c(N=Nc2c(O)c(S(=O)(=O)O)cc3cc(S(=O)(=O)O)ccc23)cc1C
inactive: [1] | [2] | [3] | [4] | [5] | [6]

CC1(C)S[C@@H]2[C@H](NC(=O)[C@H](N)c3ccccc3)C(=O)N2[C@H]1C(=O)OCOC(=O)[C@@H]1N2C(=O)C[C@H]2S(=O)(=O)C1(C)C
inactive: [1] | [2] | [3] | [4] | [7] | [11]

Nc1cc(-c2ccncc2)c[nH]c1=O
inactive: [1] | [2] | [3] | [4] | [7] | [6] | [11] | [8] | [9]

From PubChem BioAssay (EPA / NIEHS)
